Read-out in assay [1]: urokinase plasminogen activator (uPA), PLAU (gene 5328)
Nature of the assay: BSK_KF3CT_uPA: BioMAP Diversity Plus: KF3CT Assay for urokinase plasminogen activator (uPA) Biomarker Activity (AID 2283075). The note with it: primary human keratinocytes with fibroblasts; actives raise or lower the signal. In outline:
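ELISA read-out of uPA 24 h after dosing human skin keratinocytes co-cultured with foreskin fibroblasts. Signal change fitted both ways relative to DMSO; sulforhodamine B on parallel cultures marks overt cytotoxicity.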

Read-out in assay [2]: CD40, CD40 (gene 958)
Nature of the assay: BSK_LPS_CD40: BioMAP Diversity Plus: LPS Assay for CD40 Biomarker Activity (AID 2283076). Conditions: primary human HUVEC with PBMC; actives raise or lower the signal. The gist of the method: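 Primary human umbilical vein endothelial cells co-cultured with peripheral blood mononuclear cells, LPS-stimulated, were dosed with chemical and read 24 h later. CD40 levels were measured by ELISA and fitted bidirectionally against DMSO as negative control and baseline.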

Read-out in assay [3]: E-selectin (Homo sapiens) (UniProt P16581)
Nature of the assay: BSK_LPS_Eselectin: BioMAP Diversity Plus: LPS Assay for Eselectin Biomarker Activity (AID 2283077). Conditions: primary human HUVEC with PBMC; actives raise or lower the signal. The gist of the method: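 Human umbilical vein endothelial cells co-cultured with peripheral blood mononuclear cells under LPS stimulation; E-selectin measured by ELISA 24 h after chemical dosing. Activity fitted bidirectionally against DMSO as negative control and baseline.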

Read-out in assay [4]: Interleukin-8 (IL8), CXCL8 (gene 3576)
Nature of the assay: BSK_LPS_IL8: BioMAP Diversity Plus: LPS Assay for Interleukin-8 (IL8) Biomarker Activity (AID 2283078). The note with it: primary human HUVEC with PBMC; actives raise or lower the signal. The gist of the method: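 Human umbilical vein endothelial cells co-cultured with PBMC were stimulated with LPS; IL-8 levels were measured by ELISA 24 h after chemical dosing. Activity was fitted bidirectionally against DMSO as negative control and baseline.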

Assay [5] can be described thus: BSK_LPS_SRB: Viability Assessment in the BioMAP Diversity Plus: LPS Assay (AID 2283079).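 Note: total protein by sulforhodamine B absorbance as a cytotoxicity measure; measured one day after compound addition.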 The note with it: primary human HUVEC with PBMC. In outline:
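Human umbilical vein endothelial cells co-cultured with PBMC (LPS system) were dosed for 24 h. Total protein was stained with 0.1% sulforhodamine B after 10% TCA fixation, read at 560 nm, and fitted bidirectionally against DMSO baseline.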

Read-out in assay [6]: Interleukin-1 alpha (IL1a), IL1A (gene 3552)
Nature of the assay: BSK_LPS_IL1a: BioMAP Diversity Plus: LPS Assay for Interleukin-1 alpha (IL1a) Biomarker Activity (AID 2283080). The note with it: primary human HUVEC with PBMC; actives raise or lower the signal. In outline:
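Human umbilical vein endothelial cells co-cultured with peripheral blood mononuclear cells were LPS-stimulated and exposed to test chemicals for 24 h. IL-1 alpha was quantified by ELISA, with bidirectional curve fitting against DMSO as the negative control and baseline.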

Read-out in assay [7]: Monocyte Chemoattractant Protein-1 (MCP1), CCL2 (gene 6347)
Nature of the assay: BSK_LPS_MCP1: BioMAP Diversity Plus: LPS Assay for Monocyte Chemoattractant Protein-1 (MCP1) Biomarker Activity (AID 2283081).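 For AC50: co-culture stimulated with LPS; secreted MCP-1 protein quantified by ELISA in culture supernatant.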 The note with it: primary human HUVEC with PBMC; actives raise or lower the signal. In outline: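 HUVEC plus PBMC co-culture (human primary cells, LPS system) exposed to test chemical for 24 h; MCP-1 measured by ELISA. Bidirectional curve fitting against DMSO baseline; parallel SRB total-protein staining flags overt cytotoxicity.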

Assay [8] can be described thus: BSK_LPS_PGE2: BioMAP Diversity Plus: LPS Assay for Prostaglandin E2 (PGE2) Biomarker Activity (AID 2283082). The note with it: primary human HUVEC with PBMC; actives raise or lower the signal. The gist of the method:
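Primary human endothelial cells and blood mononuclear cells, co-cultured with LPS, receive test chemical; PGE2 ELISA follows at 24 h, with SRB-stained parallel cultures flagging cytotoxicity.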

Read-out in assay [9]: Macrophage colony-stimulating factor (MCSF), CSF1 (gene 1435)
Put plainly: BSK_LPS_MCSF: BioMAP Diversity Plus: LPS Assay for Macrophage colony-stimulating factor (MCSF) Biomarker Activity (AID 2283083). Conditions: primary human HUVEC with PBMC; actives raise or lower the signal. The gist of the method: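 Human umbilical vein endothelial cells co-cultured with peripheral blood mononuclear cells were exposed to compound for 24 h. M-CSF levels were measured by ELISA, and bidirectional curve fitting used DMSO as the negative control and baseline.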

Read-out in assay [10]: Tissue Factor, F3 (gene 2152)
Put plainly: BSK_LPS_TissueFactor: BioMAP Diversity Plus: LPS Assay for Tissue Factor Biomarker Activity (AID 2283084). Conditions: primary human HUVEC with PBMC; actives raise or lower the signal. In outline:
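Human umbilical vein endothelial cells co-cultured with peripheral blood mononuclear cells were dosed and stimulated with LPS. Cell-surface CD142 was quantified by ELISA at 24 h. Activity was fitted bidirectionally against DMSO baseline.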

Read-out in assay [11]: Tumor necrosis factor (Homo sapiens) (UniProt P01375)
Put plainly: BSK_LPS_TNFa: BioMAP Diversity Plus: LPS Assay for Tumour Necrosis Factor alpha (TNFa) Biomarker Activity (AID 2283085).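 For AC50: TNFa protein level quantified by ELISA in the co-culture.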 The note with it: primary human HUVEC with PBMC; actives raise or lower the signal. The gist of the method:
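ELISA-based TNFa endpoint in a human endothelial–PBMC co-culture sampled 24 h post-exposure. Curves were fitted in both directions using DMSO as baseline of activity.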

Read-out in assay [12]: Vascular cell adhesion molecule 1 (VCAM1), VCAM1 (gene 7412)
Nature of the assay: BSK_LPS_VCAM1: BioMAP Diversity Plus: LPS Assay for Vascular cell adhesion molecule 1 (VCAM1) Biomarker Activity (AID 2283086). The note with it: primary human HUVEC with PBMC; actives raise or lower the signal. The gist of the method: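 Measured by ELISA: VCAM-1 in LPS-activated HUVEC/PBMC co-cultures 24 h after treatment. Values reflect bidirectional fitting with DMSO as baseline.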

Read-out in assay [13]: CD38, CD38 (gene 952)
Put plainly: BSK_SAg_CD38: BioMAP Diversity Plus: SAg Assay for CD38 Biomarker Activity (AID 2283087). Conditions: primary human HUVEC with PBMC; actives raise or lower the signal. In outline:
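Measures CD38 on a human endothelial/PBMC co-culture driven by SEB and TSST-1, 24 h after compound exposure, using ELISA with fluorescence detection; DMSO defines baseline for bidirectional curve fitting.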

Read-out in assay [14]: CD40, CD40 (gene 958)
Put plainly: BSK_SAg_CD40: BioMAP Diversity Plus: SAg Assay for CD40 Biomarker Activity (AID 2283088). The note with it: primary human HUVEC with PBMC; actives raise or lower the signal. In outline: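 Human umbilical vein endothelial cells co-cultured with PBMC; CD40 levels measured by ELISA with fluorescence read-out 24 h after chemical dosing. Gain or loss of signal fitted bidirectionally against DMSO baseline.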

Read-out in assay [15]: Monocyte Chemoattractant Protein-1 (MCP1), CCL2 (gene 6347)
Put plainly: BSK_SAg_MCP1: BioMAP Diversity Plus: SAg Assay for Monocyte Chemoattractant Protein-1 (MCP1) Biomarker Activity (AID 2283090). Conditions: primary human HUVEC with PBMC; actives raise or lower the signal. In outline: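 Values derive from bidirectional fitting of ELISA-measured MCP1 against DMSO controls. Readings were taken 24 h after dosing human vascular endothelial cells co-cultured with peripheral blood mononuclear cells under superantigen stimulation.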

Read-out in assay [16]: E-selectin (Homo sapiens) (UniProt P16581)
Put plainly: BSK_SAg_Eselectin: BioMAP Diversity Plus: SAg Assay for Eselectin Biomarker Activity (AID 2283091). The note with it: primary human HUVEC with PBMC; actives raise or lower the signal. The gist of the method:
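HUVEC co-cultured with PBMC, compound dosed then read at 24 h; E-selectin measured by ELISA. Activity fitted bidirectionally against DMSO as negative control and baseline.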

Read-out in assay [17]: Monokine induced gamma interferon (MIG), CXCL9 (gene 4283)
Put plainly: BSK_SAg_MIG: BioMAP Diversity Plus: SAg Assay for Monokine induced gamma interferon (MIG) Biomarker Activity (AID 2283092). The note with it: primary human HUVEC with PBMC; actives raise or lower the signal. The gist of the method: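 HUVEC plus human PBMC co-culture, chemicals dosed and MIG (CXCL9) quantified by ELISA at 24 h. Bidirectional curve fitting against DMSO as negative control and baseline, so both gain and loss of signal count as activity.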

A short description of assay [18]: BSK_SAg_PBMCCytotoxicity: PBMC Cytotoxicity Assessment in the BioMAP Diversity Plus: SAg Assay (AID 2283093).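 For AC50: PBMC superantigen activated with SEB plus TSST-1 one hour after compound addition.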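 Note: PBMC viability measured as Alamar Blue reduction fluorescence at 546/580 nm; fitted both ways against DMSO so a hit may be loss or gain of signal.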 Conditions: primary human HUVEC with PBMC. The gist of the method: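 Alamar Blue reduction (6 h, ex/em 546/580 nm) read after 90 h culture of PBMC pre-dosed 1 h then stimulated with SEB plus TSST-1, 20 ng/mL each. Gain or loss of signal fitted relative to DMSO.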

Read-out in assay [19]: Interleukin-8 (IL8), CXCL8 (gene 3576)
Nature of the assay: BSK_SAg_IL8: BioMAP Diversity Plus: SAg Assay for Interleukin-8 (IL8) Biomarker Activity (AID 2283094). Conditions: primary human HUVEC with PBMC; actives raise or lower the signal. In outline:
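Primary human endothelial cells with PBMC, exposed 24 h; IL-8 determined by ELISA, analysed bidirectionally relative to DMSO.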

Assay [20] is described as follows: BSK_SAg_Proliferation: Cell Proliferation Assessment in the BioMAP Diversity Plus: SAg Assay (AID 2283095).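 Note: relative cell number as total protein by SRB absorbance in sub-confluent culture.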 The note with it: primary human HUVEC with PBMC. In outline: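 A human primary co-culture of umbilical vein endothelium and blood mononuclear cells receives compound; relative cell number is quantified at 96 h by SRB staining and 560 nm absorbance, with DMSO-referenced bidirectional curve fitting.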

SMILES strings stand for the structures. Calls of active or inactive are those of the source. Rule for the calls: active = hit-call score of the fitted dose curve at least 0.9, where 1 is the maximum; inactive = score below 0.9.

E-selectin (Homo sapiens), sequence (P16581 whole entry, looked up): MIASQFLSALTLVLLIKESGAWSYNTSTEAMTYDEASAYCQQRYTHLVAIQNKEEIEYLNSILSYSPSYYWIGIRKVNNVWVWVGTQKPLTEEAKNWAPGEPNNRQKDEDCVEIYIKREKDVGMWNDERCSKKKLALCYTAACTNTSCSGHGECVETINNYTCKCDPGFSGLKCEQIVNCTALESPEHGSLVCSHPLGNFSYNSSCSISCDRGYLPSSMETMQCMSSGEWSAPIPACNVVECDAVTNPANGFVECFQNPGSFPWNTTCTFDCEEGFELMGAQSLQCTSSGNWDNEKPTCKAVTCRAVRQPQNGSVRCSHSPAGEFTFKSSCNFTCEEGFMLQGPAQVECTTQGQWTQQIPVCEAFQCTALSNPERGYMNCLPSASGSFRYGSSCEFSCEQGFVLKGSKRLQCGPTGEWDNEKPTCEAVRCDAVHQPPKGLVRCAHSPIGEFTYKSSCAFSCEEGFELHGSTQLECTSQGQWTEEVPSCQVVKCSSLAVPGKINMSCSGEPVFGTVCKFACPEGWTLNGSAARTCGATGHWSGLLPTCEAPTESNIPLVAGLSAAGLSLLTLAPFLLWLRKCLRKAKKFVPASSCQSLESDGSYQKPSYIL
Tumor necrosis factor (Homo sapiens), sequence (P01375 whole entry, looked up): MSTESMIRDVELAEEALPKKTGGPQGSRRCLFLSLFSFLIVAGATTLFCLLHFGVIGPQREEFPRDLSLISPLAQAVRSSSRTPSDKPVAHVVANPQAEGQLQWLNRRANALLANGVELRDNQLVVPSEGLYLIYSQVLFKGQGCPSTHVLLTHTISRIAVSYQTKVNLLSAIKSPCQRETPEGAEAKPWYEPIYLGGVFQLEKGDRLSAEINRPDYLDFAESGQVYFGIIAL

As to `COc1ccc2nc(N)sc2c1`, the outcome in assay [1], in [2], in [3], in assay [4], in assay [5] and in assay [6] was inactive. Also, the outcome in assay [7], in assay [8], in assay [9], in assay [10], in assay [11] and in assay [12] was inactive. The outcome in [13], in [14], in [15], in assay [16], in [17] and in [18] was inactive. Besides, the outcome in assay [19] and in assay [20] was inactive.

In the case of `CCCCC/C=C\C/C=C\CCCCCCCC(=O)OC`, the AC50 in assay [1] is 30.8 µM (active); in [2] it was 20 µM (active); in [3] it was 36.5 µM (active); in [4], 29.5 µM (active); in [6], 31.8 µM (active); in assay [7], 37.1 µM (active). Also, the AC50 was 32.5 µM (active) in assay [9]; 20 µM (active) in [10]; 36.1 µM (active) in assay [11]; 30 µM (active) in assay [12]; 28.4 µM (active) in [13]; 20 µM (active) in [14]. In addition, the AC50 in assay [16] is 30.9 µM (active); in assay [17] it was 31.4 µM (active); in assay [18], 23.2 µM (active); in [19], 27.8 µM (active); in assay [20] it was 13.1 µM (active). Besides, the outcome in assay [5], in assay [8] and in assay [15] was inactive.

These data come from PubChem BioAssay (EPA / NIEHS).
